# Results: PubChem BioAssay (NCATS)
# Results filed as inconclusive are left out. Entries that show only a call come without a potency. The source made the active and inactive calls. The call rests on the fitted dose curve; in most records, active means well fitted curve in the direction sought with a large enough effect; inconclusive means small, poorly fitted or top-dose-only effect, or another doubt; inactive means no such curve, though single readings can be large; an effect the other way counts as inactive or inconclusive.
# Key:
# [1] = biological target: ATP-dependent 6-phosphofructokinase (Trypanosoma brucei brucei) (UniProt O15648); test: qHTS Assay to Find Inhibitors of T. brucei phosphofructokinase: hit validation (AID 492961);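 further: luminescence reports ADP formed as PFK phosphorylates fructose-6-phosphate with ATP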
# Sequence of ATP-dependent 6-phosphofructokinase (Trypanosoma brucei brucei) (O15648 whole entry, looked up): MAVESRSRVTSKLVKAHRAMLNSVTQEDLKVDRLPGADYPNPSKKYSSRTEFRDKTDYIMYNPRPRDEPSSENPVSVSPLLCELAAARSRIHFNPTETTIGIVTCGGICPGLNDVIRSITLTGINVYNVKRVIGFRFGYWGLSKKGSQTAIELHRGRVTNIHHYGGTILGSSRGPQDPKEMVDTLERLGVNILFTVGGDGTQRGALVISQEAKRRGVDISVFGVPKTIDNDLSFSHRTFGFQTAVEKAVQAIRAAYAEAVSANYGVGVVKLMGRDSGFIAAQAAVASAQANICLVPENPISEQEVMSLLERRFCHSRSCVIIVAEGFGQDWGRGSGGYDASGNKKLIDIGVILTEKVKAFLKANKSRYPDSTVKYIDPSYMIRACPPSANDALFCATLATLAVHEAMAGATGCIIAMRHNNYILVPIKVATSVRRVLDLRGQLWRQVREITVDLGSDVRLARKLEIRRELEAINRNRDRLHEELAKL
# Procedure, shortened: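 Measures ADP output of PFK (1.25 nM) at 0.1 mM ATP, 0.5 mM F6P, pH 8.0 TEA buffer with 5 mM MgCl2. No-enzyme wells define full inhibition; uninhibited enzyme wells define zero.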
# [2] = S16 Schwann cell PMP22 intronic element firefly luciferase assay (AID 624032); further: nearly all actives have a fitted effect of over 30% in size; further: potency means the concentration at half of the fitted maximal effect
# Procedure, shortened: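 Luciferase reporter of PMP22 intronic-element expression in stably transfected S16 rat Schwann cells, read by ONE-Glo luminescence after 24 h compound exposure at 37 C. Activity scaled between DMSO (0%) and positive-control PTC124; concentration-effect curves quality-classified.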
# CP192 = test: qHTS profiling for inhibitors of Plasmodium falciparum proliferation (AID 504749); further: nearly all actives have a fitted effect of over 60% in size; further: potency means the concentration at half of the fitted maximal effect; conditions: P. falciparum in erythrocytes, SYBR Green DNA, 72 h; series mostly up to 28.7 µM
# Procedure, shortened: (§1)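 Infected RBCs, 0.3% parasitemia/2.5% Hct final; cpd 72 h, 37 C, 5% CO2; lysis buffer with saponin/triton/SYBR Green I, o/n RT dark; FI 485/535; norm. to artemisinin (0.29 uM) and DMSO.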
# CP260 = test: as above; conditions: P. falciparum in erythrocytes, SYBR Green DNA, 72 h; series mostly up to 12.8 µM
# Procedure, shortened: as §1
# CP268 = test: as above; conditions: P. falciparum in erythrocytes, SYBR Green DNA, 72 h; series mostly up to 12.8 µM
# Procedure, shortened: as §1
# CP297 = test: as above; conditions: P. falciparum in erythrocytes, SYBR Green DNA, 72 h; series mostly up to 12.8 µM
# Procedure, shortened: as §1
# CP315 = test: as above; conditions: P. falciparum in erythrocytes, SYBR Green DNA, 72 h; series mostly up to 12.8 µM
# Procedure, shortened: as §1
# DIV14 = test: as above; conditions: P. falciparum in erythrocytes, SYBR Green DNA, 72 h; series mostly up to 12.8 µM
# Procedure, shortened: as §1
# DIV17 = test: as above; conditions: P. falciparum in erythrocytes, SYBR Green DNA, 72 h; series mostly up to 12.8 µM
# Procedure, shortened: as §1
# ICS = test: as above; conditions: P. falciparum in erythrocytes, SYBR Green DNA, 72 h; series mostly up to 12.8 µM
# Procedure, shortened: as §1
# JCK = test: as above; conditions: P. falciparum in erythrocytes, SYBR Green DNA, 72 h; series mostly up to 12.8 µM
# Procedure, shortened: as §1
# TAB165 = test: as above; conditions: P. falciparum in erythrocytes, SYBR Green DNA, 72 h; series mostly up to 12.8 µM
# Procedure, shortened: as §1
# W2 = test: as above; conditions: P. falciparum in erythrocytes, SYBR Green DNA, 72 h; series mostly up to 12.8 µM
# Procedure, shortened: as §1
# [3] = qHTS for differential inhibitors of proliferation of Plasmodium falciparum line GB4 (AID 1816); conditions: Potency: Plasmodium falciparum GB4 proliferation inhibition;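 further: parasite growth measured after 72 h incubation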; further: potency means the concentration at half of the fitted maximal effect
# [4] = qHTS for differential inhibitors of proliferation of Plasmodium falciparum line D10 (AID 1877);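 further: parasites grown with compound for 72 h before DNA staining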
# [5] = Quantitative high throughput screen for delayed death inhibitors of the malarial parasite plastid, 96 hour incubation (AID 488745); further: nearly all actives have a fitted effect of over 70% in size
# Procedure, shortened: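 Luciferase-expressing P. falciparum in erythrocytes (2% hematocrit, 0.1% parasitemia) incubated with compound for 96 h at 37 C, 5% CO2, in RPMI 1640 with 0.5% Albumax. Growth inhibition read as decreased luminescence.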
# [6] = Validation screen for small molecules that induce DNA re-replication in SW480 colon adenocarcinoma cells (AID 504364)
# Procedure, shortened: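 SW480 cells (250/well) exposed 48 h at 37 C, 5% CO2, then Hoechst-stained 40 min. Nuclear DNA content imaged by fluorescence scanning (405 nm excitation, 500-530 nm emission); re-replication scored as increased nuclei with elevated intensity.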
# [7] = biological target: RecQ-like DNA helicase BLM (Homo sapiens) (UniProt P54132); test: qHTS Validation Assay for Inhibitors of Bloom's syndrome helicase (BLM) (AID 2364)
# Sequence of RecQ-like DNA helicase BLM (Homo sapiens) (P54132 whole entry, looked up): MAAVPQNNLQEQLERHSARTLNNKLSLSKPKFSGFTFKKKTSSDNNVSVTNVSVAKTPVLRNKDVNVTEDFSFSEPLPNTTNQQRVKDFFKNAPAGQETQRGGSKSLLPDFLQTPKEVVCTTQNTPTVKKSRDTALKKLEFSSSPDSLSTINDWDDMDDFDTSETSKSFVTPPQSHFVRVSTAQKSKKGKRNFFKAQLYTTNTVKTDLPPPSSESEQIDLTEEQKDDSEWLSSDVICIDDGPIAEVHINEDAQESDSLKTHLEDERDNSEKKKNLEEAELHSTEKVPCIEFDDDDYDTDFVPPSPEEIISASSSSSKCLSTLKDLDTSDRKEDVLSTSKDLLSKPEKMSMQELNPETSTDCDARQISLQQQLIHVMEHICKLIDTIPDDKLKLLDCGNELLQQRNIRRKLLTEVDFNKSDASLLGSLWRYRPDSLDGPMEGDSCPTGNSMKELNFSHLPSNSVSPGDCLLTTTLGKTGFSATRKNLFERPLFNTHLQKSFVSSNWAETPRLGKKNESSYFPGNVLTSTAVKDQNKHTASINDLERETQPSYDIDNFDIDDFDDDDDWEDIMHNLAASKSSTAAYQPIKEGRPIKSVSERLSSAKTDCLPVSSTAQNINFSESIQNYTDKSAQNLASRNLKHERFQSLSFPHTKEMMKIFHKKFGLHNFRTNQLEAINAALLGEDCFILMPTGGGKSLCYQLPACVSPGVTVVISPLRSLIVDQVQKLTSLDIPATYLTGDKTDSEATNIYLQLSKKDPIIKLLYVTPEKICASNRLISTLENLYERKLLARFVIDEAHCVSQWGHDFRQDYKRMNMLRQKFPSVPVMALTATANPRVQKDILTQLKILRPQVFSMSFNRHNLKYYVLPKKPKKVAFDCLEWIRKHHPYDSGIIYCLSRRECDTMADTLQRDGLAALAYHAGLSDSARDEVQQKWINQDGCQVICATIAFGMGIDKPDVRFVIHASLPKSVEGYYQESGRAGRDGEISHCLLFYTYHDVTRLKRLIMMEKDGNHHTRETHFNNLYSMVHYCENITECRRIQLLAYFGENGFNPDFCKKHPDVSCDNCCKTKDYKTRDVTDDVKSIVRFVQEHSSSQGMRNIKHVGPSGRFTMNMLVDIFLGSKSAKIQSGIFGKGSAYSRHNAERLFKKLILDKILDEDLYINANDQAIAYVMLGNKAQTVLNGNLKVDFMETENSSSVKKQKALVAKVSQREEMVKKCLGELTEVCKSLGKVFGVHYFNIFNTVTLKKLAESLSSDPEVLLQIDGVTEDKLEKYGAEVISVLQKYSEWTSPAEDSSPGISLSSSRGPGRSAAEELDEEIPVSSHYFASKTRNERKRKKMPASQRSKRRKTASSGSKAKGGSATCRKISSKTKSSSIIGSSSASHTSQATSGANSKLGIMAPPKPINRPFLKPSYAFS
# Procedure, shortened: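 Forked 20-bp duplex substrate (200 nM, TAMRA/BHQ-2) plus 2 mM ATP added after 15 min compound preincubation with 50 nM enzyme, pH 8.0, poly(dI-dC) 2.5 ug/ml. Strand separation followed by fluorescence (525/598 nm) over 2 h, normalized to enzyme-free and DMSO controls.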
# [8] = biological target: DNA dC->dU-editing enzyme APOBEC-3G (Homo sapiens) (UniProt Q9HC16); test: qHTS for inhibitors of Vif-A3G interactions: Validation (AID 588379)
# Sequence of DNA dC->dU-editing enzyme APOBEC-3G (Homo sapiens) (Q9HC16 whole entry, looked up): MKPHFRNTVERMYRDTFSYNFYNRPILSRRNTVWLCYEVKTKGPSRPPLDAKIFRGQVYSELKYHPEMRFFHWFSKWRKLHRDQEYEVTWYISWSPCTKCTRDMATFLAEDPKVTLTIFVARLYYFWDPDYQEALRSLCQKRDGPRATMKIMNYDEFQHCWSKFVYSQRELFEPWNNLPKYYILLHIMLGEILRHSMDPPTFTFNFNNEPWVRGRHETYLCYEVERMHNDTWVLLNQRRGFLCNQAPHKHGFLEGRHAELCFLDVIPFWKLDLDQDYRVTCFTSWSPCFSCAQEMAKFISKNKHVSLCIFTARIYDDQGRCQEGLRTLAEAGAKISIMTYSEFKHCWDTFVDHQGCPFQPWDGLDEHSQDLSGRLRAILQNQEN
# Procedure, shortened: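 HeLa cells stably expressing Vif and A3G-eYFP, 700 cells/well, incubated overnight at 37 deg C, then exposed to compound overnight at 37 deg C. Inhibition of Vif-mediated degradation read as increased yellow fluorescence (Ex 488/Em 500-530) by laser-scanning cytometry.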
# [9] = biological target: Cytochrome P450 2C9 (Homo sapiens) (UniProt P11712); test: qHTS for inhibitors of CYP2C9 against the NCATS DSHEA and TCM libraries (AID 1919973); further: potency means the concentration at half of the fitted maximal effect
# Sequence of Cytochrome P450 2C9 (Homo sapiens) (P11712 whole entry, looked up): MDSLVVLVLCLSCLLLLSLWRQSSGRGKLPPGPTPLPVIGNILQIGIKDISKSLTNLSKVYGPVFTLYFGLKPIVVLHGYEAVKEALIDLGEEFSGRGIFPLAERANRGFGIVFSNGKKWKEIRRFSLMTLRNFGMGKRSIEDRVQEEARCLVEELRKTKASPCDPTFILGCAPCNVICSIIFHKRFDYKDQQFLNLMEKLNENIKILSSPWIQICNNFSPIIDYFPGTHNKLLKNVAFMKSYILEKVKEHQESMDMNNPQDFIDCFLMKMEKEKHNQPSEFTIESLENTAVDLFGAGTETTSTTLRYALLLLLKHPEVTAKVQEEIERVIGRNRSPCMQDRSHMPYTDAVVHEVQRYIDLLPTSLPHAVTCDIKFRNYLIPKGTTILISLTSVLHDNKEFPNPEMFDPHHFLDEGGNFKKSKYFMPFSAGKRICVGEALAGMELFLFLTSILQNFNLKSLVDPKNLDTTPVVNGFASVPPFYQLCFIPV
# Procedure, shortened: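 Luminescent P450-Glo format: compounds preincubated 15 min with enzyme and luciferin substrate, reaction run 30-45 min after NADPH regeneration solution. Intraplate controls: ketoconazole for CYP3A4 and CYP2C19, sulfaphenazole for CYP2C9.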
smiles,measurement,setting,value
Cc1cc(/C=C\c2ccc3cc(N(C)C)ccc3[n+]2C)c(C)n1-c1ccccc1,outcome,[1],inactive
same,Potency,[2],30.9 nM (active)
same,Potency,CP192,2030 nM (active)
same,Potency,CP260,355 nM (active)
same,Potency,CP268,4050 nM (active)
same,Potency,CP297,2280 nM (active)
same,Potency,CP315,2030 nM (active)
same,Potency,DIV14,2870 nM (active)
same,Potency,DIV17,3610 nM (active)
same,Potency,ICS,562 nM (active)
same,Potency,JCK,3160 nM (active)
same,Potency,TAB165,794 nM (active)
same,Potency,W2,128 nM (active)
CNC(=O)[C@H]1O[C@@H](n2cnc3c(N)ncnc32)[C@H](O)[C@H]1O,Potency,[3],inactive
same,Potency,[4],inactive
same,Potency,[5],inactive
same,outcome,[6],inactive
Nc1ncnc2c1nc(Br)n2C1O[C@H]2COP(=O)(O)O[C@@H]2C1O (stereo partly drawn),Potency,[3],12600 nM (active)
same,outcome,[7],inactive
same,outcome,[6],inactive
C[C@@H](Oc1ccc(Oc2cnc3ccc(Cl)cc3n2)cc1)C(=O)O,Potency,[4],inactive
same,outcome,[7],inactive
same,Potency,[5],inactive
COc1ccc2c(c1)[C@@]1(C)CCC[C@](C)(CO)C1CC2 (stereo partly drawn),outcome,[8],inactive
CN(C)CCCO[C@H]1C([C@H](O)CO)O[C@@H]2OC(C)(C)O[C@@H]21 (stereo partly drawn),Potency,[3],inactive
same,Potency,[4],inactive
same,outcome,[7],inactive
same,Potency,[5],inactive
same,outcome,[6],inactive
O=C(Cc1cccs1)NC1C(=O)N2C(C(=O)[O-])=C(C[n+]3ccccc3)CSC12 (stereo not drawn),Potency,[2],inactive
same,Potency,CP192,inactive
same,Potency,CP260,inactive
same,Potency,CP268,inactive
same,Potency,CP297,inactive
same,Potency,CP315,inactive
same,Potency,DIV14,inactive
same,Potency,DIV17,inactive
same,Potency,ICS,inactive
same,Potency,JCK,inactive
same,Potency,TAB165,inactive
same,Potency,W2,inactive
COc1ccc2ccc(=O)oc2c1,Potency,[9],inactive
O=c1ccc2ccc(O)cc2o1,Potency,[9],7080 nM (active)
C=C(C)[C@H]1CC=C(C)C(=O)C1,outcome,[8],inactive
same,Potency,[9],inactive
CC(C)N1CCN(c2ccc(OC[C@@H]3CO[C@@](Cn4cncn4)(c4ccc(Cl)cc4Cl)O3)cc2)CC1,outcome,[1],inactive
same,Potency,[2],inactive
same,Potency,CP260,inactive
same,Potency,CP268,inactive
same,Potency,CP297,inactive
same,Potency,CP315,inactive
same,Potency,DIV14,inactive
same,Potency,DIV17,inactive
same,Potency,ICS,inactive
same,Potency,JCK,inactive
same,Potency,TAB165,inactive
same,Potency,W2,inactive
O=C(/C=C/c1ccc(O)c(O)c1)OC(Cc1ccc(O)c(O)c1)C(=O)O (stereo not drawn),outcome,[8],inactive
